According to PubChem BioAssay AID430 (Sanford-Burnham Center for Chemical Genomics, 2006):
The whole screen tested about 63,000 compounds, of which about 1,100 (1.7%) were called active. Only a selection was taken, and actives are over-represented in it overall. Results with a measured potency or affinity are listed apart. Values without a mark were called inactive. No stated cut-off is given here; in the data, active means cytotoxicity above about 50%; inactive means the rest.

Experiment: HPDE-C7 pancreatic duct cell viability loss – fluorescence, HTS (AID 430);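 further: cells exposed to compound for 48 hours before viability readout; 0% = vehicle and 100% = reference cytotoxic drug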
Conditions: HPDE-C7 pancreatic duct cells viability, at 10 µM, stronger effect = higher value
With COc1ccc(C(=O)Nc2nnc(-c3ccccc3)o2)cc1OC the cytotoxicity was -9.5%. In the case of Cc1cc(SCNC(=O)c2ccccc2)ncn1, the cytotoxicity was -13%. With COc1ccc(CCC(C(O)C(F)(F)F)S(=O)c2ccccc2)cc1 (stereo unspecified) the cytotoxicity was -3.4%. O=C(c1ccc(Cl)cc1)C1CCN(C(=O)NC2CCCCC2)CC1 gave a cytotoxicity of -11.6%. With COc1cc(-c2nnc(COc3ccc4cc(Br)ccc4c3)o2)cc(OC)c1OC the cytotoxicity was 78.6% (active). Work on Cc1nc(NCc2ccco2)c(C#N)c2c1COC(C)(C)C2 yielded a cytotoxicity of -17.6%. Cc1cc2nc(-c3ccc(SCC(=O)N4CCOCC4)nc3)[nH]c2cc1C showed a cytotoxicity of -15.5%. CCOC(=O)CC(=O)CSc1nc2c(cc1C#N)CCCCC2 gave a cytotoxicity of -5.9%. CC1CCCN(S(=O)(=O)c2ccc(NC(=O)c3cccc(-n4cnnn4)c3)cc2)C1 (stereo unspecified) showed a cytotoxicity of 18.2%. In the case of CCN(CC)c1ccc2c(c1)OC(N)=C(C#N)C2c1cccnc1 (stereo unspecified), the cytotoxicity was 64.4% (active). N#Cc1c(N2CCCC2)nc(N)c2c(N)nc(N3CCCC3)cc12 gave a cytotoxicity of 1.9%. Molecule COc1ccc(N2CCN(C(=O)CCN3C(=O)c4ccccc4S3(=O)=O)CC2)cc1 has a cytotoxicity of -0.5%. With Cc1ccccc1C(=O)N1CCN(c2ccc(NC(=O)c3ccco3)cc2Cl)CC1 the cytotoxicity was 11.7%. CCOc1ccc(NS(=O)(=O)c2ccc3[nH]c(=O)oc3c2)cc1 gave a cytotoxicity of -0.3%. In the case of O=c1oc(-c2cc3ccccc3o2)nc2sc3c(c12)CCCC3, the cytotoxicity was 51.3% (active). In the case of COc1cc(/C=N/n2nnnc2N)ccc1O, the cytotoxicity was 3.8%. In the case of COc1ccc(N2CCN(c3nc4c(c(=O)[nH]c(=O)n4C)n3CCCc3ccccc3)CC2)cc1, the cytotoxicity was -7.6%. Cc1cc(N2CCN(C(=O)c3ccco3)CC2)n2nc(C)c(-c3ccccc3)c2n1 showed a cytotoxicity of 7.9%. With N#Cc1cn(CC(=O)O)c2ccccc12 the cytotoxicity was -15.5%. C=CCn1c(=N)n(CC(=O)O)c2ccccc21 showed a cytotoxicity of -15.2%. In the case of Cc1cc(C)c(C#N)c(SCS(=O)Cc2ccc(Cl)cc2)n1 (stereo unspecified), the cytotoxicity was 50.3% (active). Molecule CCOC(=O)Cc1nnc(NC(=O)CSc2nnc3c4ccccc4n(C(C)C)c3n2)s1 has a cytotoxicity of -15%. For c1ccc(-c2ccc(OCCOCCn3cncn3)cc2)cc1, the cytotoxicity was -14.6%. COC(=O)CCC(=O)Nc1sc2c(c1C#N)CCCC2 showed a cytotoxicity of -8%. In the case of CC1CCC(C(=O)NC(C(=O)NCCN2CCC(C)CC2)C(C)C)CC1 (stereo unspecified), the cytotoxicity was -16.7%. Cc1onc(-c2ccccc2)c1C(=O)Nc1ccccc1N1CCOCC1 gave a cytotoxicity of 4.9%. Work on CCCCN1Cc2cc(C(=O)c3cc(F)ccc3O)cnc2NC1=O yielded a cytotoxicity of 6.2%. Molecule COc1ccccc1-c1nnc2sc(-c3ccc(N(C)C)cc3)nn12 has a cytotoxicity of 44.4%. In the case of O=C(Cc1ccc(-c2ccccc2)cc1)NCCN1CCOCC1, the cytotoxicity was -11.8%. With Cc1ccc(-n2ncc(C(=O)N3CCc4ccccc4C3)c2NC(=O)c2ccco2)cc1C the cytotoxicity was 71.2% (active). With CC(C)c1nnc(NC(=O)CCC(=O)Nc2ccc(F)cc2)s1 the cytotoxicity was 6.6%. In the case of COc1cc(/C=C/C2=NC(=O)C(C)(C)O2)ccc1O, the cytotoxicity was 53.4% (active). In the case of CC(C)Sc1nc(NCc2ccco2)c2c3c(sc2n1)COC(C)(C)C3, the cytotoxicity was 83.4% (active). In the case of O=C(Nc1nc2ccccc2n1CCN1CCCCC1)c1ccco1, the cytotoxicity was -1.1%. Molecule Cc1cc(C)nc(NC(=O)NS(=O)(=O)N2CCCCCC2)n1 has a cytotoxicity of -13.1%. In the case of COCCNC(=O)C(C)OC(=O)c1cc2occc2n1C (stereo unspecified), the cytotoxicity was -3.5%. Work on COc1cccc(C=NCCNC(=O)c2nonc2N)c1O yielded a cytotoxicity of 9.3%. In the case of COc1ccc(NC(=O)c2ocnc2C)cc1OC, the cytotoxicity was -32.7%. With N=c1c2c(n(Cc3ccc(Cl)cc3)c3c1CCC3)CCC2 the cytotoxicity was 34%. For COCCn1c(SCC(=O)N2CCCc3ccccc32)nnc1-c1ccco1, the cytotoxicity was -4.5%. For O=C(NCc1ccco1)C1CN(S(=O)(=O)c2ccccc2)CCN1S(=O)(=O)c1ccccc1 (stereo unspecified), the cytotoxicity was -23.1%. Cc1nc2ccc(N3C(=O)CCC3=O)cc2[nH]1 gave a cytotoxicity of -18.8%. Work on Cc1c(/C=N/n2cnnc2)c2ccccc2n1C yielded a cytotoxicity of 5.2%. CCCc1nc(SCC(=O)N2CCN(c3ccccc3)CC2)c2c(=O)n(C)c(=O)n(C)c2n1 showed a cytotoxicity of 0%. Work on Cc1cc(-c2ccccc2C(=O)O)on1 yielded a cytotoxicity of -13.2%. In the case of N#C/C(C(N)=O)=c1/ccc2c(c1)N1C3=C(CCCC3)CC3CCCCC31N=2 (stereo unspecified), the cytotoxicity was 77.9% (active). For COC(=O)c1ccc(Oc2cc(C)nc(SC)n2)cc1, the cytotoxicity was 50.6% (active). For CCOC(=O)c1c(C)oc2c1c(C=NC1CCS(=O)(=O)C1)c(O)c1ccccc12 (stereo unspecified), the cytotoxicity was 28.9%. O=C(Oc1c(Cl)cc(Cl)c2cccnc12)N1CCOCC1 gave a cytotoxicity of 3.3%. In the case of COc1ccc(C2(O)CCN(Cc3nnnn3Cc3ccc(C)cc3)CC2)cc1, the cytotoxicity was -4.4%. Work on Cc1ccc(O)c(C(=O)c2cnc3c(c2)CN(CCC(C)C)C(=O)N3)c1 yielded a cytotoxicity of -5.5%. CCSC1=C(C#N)C(c2ccc(C)s2)CC(=O)N1 (stereo unspecified) showed a cytotoxicity of -7.1%. Work on O=C(CN1CCCC(O)C1)N1c2ccccc2Sc2ccc(C(F)(F)F)cc21 (stereo unspecified) yielded a cytotoxicity of 24%. With Cc1nn(-c2ccc(F)cc2F)c2c1-c1nc(N3CCCC3)ncc1CC2 the cytotoxicity was 3.8%. In the case of Cn1c(C(=O)Nc2ccc3c(c2)OCO3)cc2c(=O)n(C)c3ccccc3c21, the cytotoxicity was 18%. For COc1cc(S(=O)(=O)N2CCN(c3ccccc3)CC2)ccc1Cl, the cytotoxicity was -12.6%. O=C(c1cc2nc(-c3ccco3)cc(C(F)(F)F)n2n1)N1CCCc2ccccc21 showed a cytotoxicity of -11.2%. Work on COc1ccc2cc(CN(Cc3ccco3)Cc3nnnn3C3CCCCC3)c(=O)[nH]c2c1 yielded a cytotoxicity of 23.1%. With COc1ccccc1C(=O)Oc1cc(N)n(S(=O)(=O)c2ccc(C)cc2)n1 the cytotoxicity was -1.2%. Cc1n[nH]c(=O)nc1NCc1ccccc1 showed a cytotoxicity of -20.4%. With COc1ccc(CCN2C(=O)c3[nH]nc(-c4ccccc4O)c3C2c2ccccc2)cc1OC (stereo unspecified) the cytotoxicity was 54.9% (active). In the case of CCOC(=O)c1ccc(NC(=O)CCc2nc(-c3ccccc3Cl)no2)cc1, the cytotoxicity was 74.8% (active). CC(=O)Nc1nc2c(F)cccc2s1 showed a cytotoxicity of 9.8%. CC(C)Cn1c(CN2CCN(c3ccccc3F)CC2)nc2c1c(=O)[nH]c(=O)n2C showed a cytotoxicity of -0.6%. For CCOc1ccccc1C1CC(=O)Nc2cc3c(cc21)OCO3 (stereo unspecified), the cytotoxicity was 59.7% (active). Cn1cccc1Cc1nnc(SCC(=O)Nc2ccc(F)cc2)n1-c1ccc(F)cc1 showed a cytotoxicity of -3.8%. In the case of Cc1cc2n(n1)C(c1sccc1C)Nc1c(C)cccc1-2 (stereo unspecified), the cytotoxicity was -3.2%. For CN1CCN(Cc2nc3c(c(=O)[nH]c(=O)n3C)n2Cc2c(F)cccc2Cl)CC1, the cytotoxicity was -13.5%. Work on CCc1nnc(NC(=O)NCN2C(=O)C3C4C=CC(C4)C3C2=O)s1 (stereo unspecified) yielded a cytotoxicity of 3%. Work on O=C(c1ccco1)N1CCN(Cc2ccc(Cl)cc2)CC1 yielded a cytotoxicity of -3.7%. COC(=O)C1=C(O)CSC1=Nc1cccc(C(F)(F)F)c1 gave a cytotoxicity of 6.1%. For Cc1csc(NC(=O)C(Cc2ccccc2)n2cccc2)n1 (stereo unspecified), the cytotoxicity was 14.2%. Work on CC(C)C(c1nnnn1CC1CCCO1)N1CCN(Cc2ccc3c(c2)OCO3)CC1 (stereo unspecified) yielded a cytotoxicity of -3.2%. For COc1ccc(N2CCN(c3ncnc4c3cnn4-c3ccc(C)cc3C)CC2)cc1, the cytotoxicity was 0.4%. For CC(C)N=c1cc2n(-c3ccc(Cl)cc3)c3ccccc3nc-2cc1Nc1ccc(Cl)cc1, the cytotoxicity was 83.5% (active). In the case of CCOC(=O)Nc1ccc2c(c1)N(C(=O)CN1CCN(C)CC1)c1ccccc1S2, the cytotoxicity was 5.2%. In the case of COc1cccc(-n2ccnc2SCC(=O)Nc2cc(OC)ccc2OC)c1, the cytotoxicity was -21%. Work on COc1ccc(OC)c(Nc2cc(C)nc3ccccc23)c1 yielded a cytotoxicity of -3.8%. O=C(Nc1ccccc1)OCCOc1ccccc1 showed a cytotoxicity of -17.6%. With Cc1cccc(-c2nnc(NC(=O)c3ccc(Cl)cc3)o2)c1 the cytotoxicity was 79.5% (active). For CCCOc1ccc(CSc2nnc(CCC)n2N)cc1, the cytotoxicity was -13.5%. Work on CCC(=O)Nc1ccc(OC)cc1OC yielded a cytotoxicity of -0.9%. In the case of Cc1ccc(Nc2nc(N3CCOCC3)c3ccccc3n2)cc1, the cytotoxicity was 30.7%. Molecule CC(C)(C)NC(=O)CSc1nnc(C2CC2)n1Cc1ccccc1 has a cytotoxicity of -7.8%. In the case of CCCNC(=O)NC(=O)COC(=O)c1ccc(OC)c(S(=O)(=O)N2CCCc3ccccc32)c1, the cytotoxicity was 0.1%. For COCc1nnc(NC(=O)c2ccc(S(=O)(=O)N(C)C3CCCCC3)cc2)o1, the cytotoxicity was 47.9%. O=C(CN(C(=O)CNC(=O)c1ccco1)c1ccc2c(c1)OCO2)NC1CCCCC1 gave a cytotoxicity of -31.1%. For Cc1cccc2cc(CN(Cc3ccc(F)cc3)C(=O)N(C)C)c3nnnn3c12, the cytotoxicity was 5.9%. CCN(Cc1ccccc1)S(=O)(=O)c1ccc(C(=O)Nc2nnc(-c3ccccc3OC)o2)cc1 showed a cytotoxicity of 35.6%. In the case of COc1cccc(C2=CC(c3cc(OC)ccc3OC)n3nnnc3N2)c1 (stereo unspecified), the cytotoxicity was 70.3% (active). CCCN(CCC)S(=O)(=O)c1ccc(C(=O)Nc2nnc(CSC)o2)cc1 showed a cytotoxicity of 12.6%. CC(C)c1ccc2c(c1)C(=O)NC(C)(C)C2 showed a cytotoxicity of 1.8%. With Cc1csc2ncc(C(=O)NCc3ccc4c(c3)OCO4)c(=O)n12 the cytotoxicity was 67.4% (active). For N#Cc1cc2c(nc1SCC(=O)Nc1sc3c(c1C#N)CCC3)CCCCC2, the cytotoxicity was 23.2%. With N#CC1=C(N)C(C#N)(C#N)[C@H](c2ccncc2)[C@H]2CC3(CC=C12)OCCO3 the cytotoxicity was -12.1%. Cc1nc(N2CCN(C(=O)c3ccco3)CC2)c2c3c(sc2n1)CCC3 gave a cytotoxicity of 8.5%.
